Laboratory results published in PubChem BioAssay (Tox21).
Values joined by “and” are separate entries in the source; they are usually repeats but may differ in a detail not shown here. Equal entries are not always repeated. Records with an inconclusive call do not appear. The source holds several records for some structures; these can differ, active in one and inactive in another. Active and inactive are the calls of the source. Unless noted, calls come from the whole dose curve; as a rule, active = well fitted curve in the direction sought with a large enough effect in the repeat runs; inconclusive = weak or mixed curves; inactive = no such curve, though single readings can be large; an effect the other way counts as inactive or inconclusive.

What was measured:
[1] = qHTS assay to identify small molecule HDAC inhibitors (AID 1259364);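 note: wild-type HCT-116 cells with endogenous class I/II HDAC activity; top concentration of the series differs between compounds; nearly all actives have a fitted effect of over 45% in size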
Outline: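 HCT-116 wt cells, 1,500/well, overnight attach. Compounds (DMSO) 2 h, 37 °C. HDAC-Glo I/II, 30 min RT. Luminescence.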

[2] = qHTS assay to identify small molecule HDAC inhibitors - cell viability counter screen (AID 1259365); note: series mostly up to about 92 µM; nearly all actives have a fitted effect of over 50% in size
Outline: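 HCT-116 (wild type), 1,500 cells/well, overnight 37C/5% CO2; compound in DMSO 2hr; CellTiter-Glo 30min RT; luminescence read.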

[3] = qHTS assay to identify small molecule agonists of the sonic hedgehog signaling (Shh) pathway - cell viability counter screen (AID 1259366); note: nearly all actives have a fitted effect of over 50% in size; note: potency is the fitted concentration of half-maximal effect
Outline: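 CellTiter-Fluor fluorescence read-out, 1 hr at 37C, added after 23hr compound exposure. Cells: 3T3 Gli1-Luc, an NIH/3T3 clone with stably integrated Gli1-Luc reporter, plated 4hr before compound.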

[4] = qHTS assay to identify small molecule antagonists of the sonic hedgehog signaling (Shh) pathway - cell viability counter screen (AID 1259367); note: nearly all actives have a fitted effect of over 55% in size; note: potency is the fitted concentration of half-maximal effect
Outline: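 Conditioned medium drove Shh signaling in 3T3 Gli1-Luc cells exposed to compounds at 37C and 5% CO2. Viability was determined from CellTiter-Fluor fluorescence, with reagent incubated 1 hr after 23 hr of treatment.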

[5] = qHTS assay to identify small molecule agonists of the sonic hedgehog signaling (Shh) pathway (AID 1259368; calls by dose curve;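 note: NIH/3T3-derived 3T3Gli1-Luc cells carrying a stable Gli1-driven firefly luciferase reporter; series mostly up to about 92 µM; nearly all actives have a fitted effect of over 15% in size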)
Outline: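 Following a 24 hr incubation with DMSO-dissolved compounds at 37 C, 5% CO2, Gli1-Luc NIH/3T3-derived cells received luciferase reagent for 30 min at room temperature prior to luminescence measurement.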

[6] = qHTS assay to identify small molecule antagonists of the sonic hedgehog signaling (Shh) pathway (AID 1259369; calls by dose curve; note: nearly all actives have a fitted effect of over 45% in size; note: potency is the fitted concentration of half-maximal effect)
Outline: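 Read-out is luminescence from a firefly luciferase gene controlled by the Gli1 response element, in 3T3Gli1-Luc cells pre-incubated 4hr then exposed to compounds and conditioned medium for 24hr.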

[7] = biological target: Estrogen receptor beta (Homo sapiens) (UniProt Q92731); assay: qHTS assay to identify small molecule agonists of the estrogen receptor beta (ER-beta) signaling pathway (AID 1259377; active = well fitted activation curve with a large enough effect in the signal ratio in the repeat runs, not every such curve was filed as active; the % refers to the signal ratio)
Outline: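 Beta-lactamase reporter readout: fluorescence of LiveBLAzer B/G FRET substrate after 2 h at room temperature, following 16 h compound treatment of ER-beta-UAS-bla HEK293T cells at 37C in 2% charcoal-stripped FBS medium.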

[8] = biological target: Estrogen receptor beta (Homo sapiens) (UniProt Q92731); assay: qHTS assay to identify small molecule antagonists of the estrogen receptor beta (ER-beta) signaling pathway (AID 1259378; active = well fitted inhibition curve with a large enough effect in the signal ratio in the repeat runs, not every such curve was filed as active; the % refers to the signal ratio; note: potency is the fitted concentration of half-maximal effect)
Outline: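 ER-beta-UAS-bla HEK293T (GripTite) cells in 2% charcoal-stripped FBS medium were preincubated 6 hr at 37C, dosed with compound, then stimulated with 1 nM E2 (final) for 16 hr; beta-lactamase reporter read by B/G FRET fluorescence after 2 hr substrate loading.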

[9] = qHTS assay to identify small molecule phospholipidosis (PLD) inducers (AID 1259344; active = well fitted curve in the direction sought with a large enough effect; an effect the other way counts as inactive or inconclusive)
Outline: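 After 4 h attachment on collagen I, HepG2 cells were dosed with compound alongside LipidTOX Red, kept 24 h at 37 C, fixed, and imaged for lamellar phospholipid pits.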

Measured: Potency

Estrogen receptor beta (Homo sapiens), sequence (Q92731 whole entry, looked up): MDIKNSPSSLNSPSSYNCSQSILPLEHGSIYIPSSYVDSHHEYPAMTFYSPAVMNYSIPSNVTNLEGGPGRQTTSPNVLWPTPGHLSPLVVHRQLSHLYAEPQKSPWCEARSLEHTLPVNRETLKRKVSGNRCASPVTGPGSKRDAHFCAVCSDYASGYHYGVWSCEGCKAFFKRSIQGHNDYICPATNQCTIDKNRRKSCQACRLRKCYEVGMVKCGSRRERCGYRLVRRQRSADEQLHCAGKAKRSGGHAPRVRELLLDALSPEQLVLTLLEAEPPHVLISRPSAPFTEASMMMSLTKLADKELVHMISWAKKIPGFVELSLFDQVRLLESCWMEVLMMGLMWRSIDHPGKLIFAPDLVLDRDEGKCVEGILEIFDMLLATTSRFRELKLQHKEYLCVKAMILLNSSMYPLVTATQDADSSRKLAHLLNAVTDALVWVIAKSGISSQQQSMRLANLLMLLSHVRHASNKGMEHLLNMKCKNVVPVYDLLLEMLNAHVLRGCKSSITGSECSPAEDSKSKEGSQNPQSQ

CCCCCC/C(C=O)=C\c1ccccc1
not listed: [9]
inactive: all other assays above

C[Si](O[Si](C)(C)C)O[Si](C)(C)C
not listed: [4] | [9]
inactive: all other assays above

CN(C)CCC(c1ccccc1)c1ccccn1 (stereo not drawn)
not listed: [1]
inactive: all other assays above

CC(C)CC(=O)CC(C)C
not listed: [1] | [9]
inactive: all other assays above

O=P(OC(CCl)CCl)(OC(CCl)CCl)OC(CCl)CCl
active: [3] 30.5 µM | [4] 30.5 µM | [8] 54.5 µM
not listed: [9]
inactive: all other assays above

C=C(C)C(=O)OCCOCCOCCOC(=O)C(=C)C
inactive: [2] | [3] | [4] | [5]

CN(C)CCOCCN(C)C
not listed: [1] | [9]
inactive: all other assays above

O=C(O)c1cc(C(=O)O)cc(S(=O)(=O)O)c1
not listed: [7] | [8] | [9]
inactive: all other assays above

O=C(O)c1ccc(C(=O)O)cc1
inactive: [1] | [2] | [3] | [5] | [6]

Nc1ccccc1[N+](=O)[O-]
not listed: [9]
inactive: all other assays above

CN(C)CCC(c1ccc(Cl)cc1)c1ccccn1 (stereo not drawn)
61.3 µM (active) and inactive: [3]
inactive: [1] | [2] | [5]
active: [6] 24.4 µM and 17.2 µM

O=c1[nH]nnc2ccccc12
not listed: [9]
inactive: all other assays above

O=C(Oc1ccccc1)c1ccccc1
not listed: [1] | [9]
inactive: all other assays above

CC1CCC2CC1C2(C)C (stereo not drawn)
not listed: [9]
inactive: all other assays above

COc1ccc(Cl)cc1C(=O)NCCc1ccc(S(=O)(=O)NC(=O)NC2CCCCC2)cc1
not listed: [1] | [4]
inactive: all other assays above

CC(C)(C)[C@@H](O)[C@@H](Cc1ccc(Cl)cc1)n1cncn1
not listed: [1] | [6] | [9]
inactive: all other assays above

ON=C1CCCCC1
inactive: [2] | [3] | [5] | [7] | [8]
inactive and 27.3 µM (active): [6]

O=C(O)[C@H](O)[C@@H](O)[C@H](O)[C@H](O)CO
inactive: [9] | [2] | [3] | [5] | [6]

CCCCCCCCC/C=C/CC1CC(=O)OC1=O (stereo not drawn)
inactive: [2] | [3] | [5] | [6]

CCCCC(CC)COC(=O)C(C#N)=C(c1ccccc1)c1ccccc1 (stereo not drawn)
active: [8] 19.3 µM
not listed: [1]
inactive: all other assays above

CCCCC(CC)CO (stereo not drawn)
not listed: [4] | [9]
inactive: all other assays above

Cc1cccnc1
not listed: [9]
inactive: all other assays above

OCC(CO)(CBr)CBr
not listed: [7] | [8] | [9]
inactive: all other assays above

CCCCCCCCCCCCc1ccccc1
inactive: [1] | [2] | [3] | [5] | [6]

Cc1occc(=O)c1O
inactive: [1] | [2] | [3] | [5] | [6]

N[C@@H](Cc1cc(I)c(Oc2cc(I)c(O)c(I)c2)c(I)c1)C(=O)O
not listed: [1]
inactive: all other assays above

O=C(CC(C(=O)OC1CCCCC1)S(=O)(=O)O)OC1CCCCC1 (stereo not drawn)
not listed: [9]
inactive: all other assays above

CCCC(C)=O
inactive: [2] | [3] | [4] | [5] | [6]

CCCCCCCCCCCCCCCO
30.9 µM (active) and inactive: [3]
27.5 µM (active) and inactive: [6]
inactive: [2] | [5] | [7]

Oc1cccc2ccccc12
active: [6] 6.28 µM and 15.4 µM
inactive: [2] | [3] | [4] | [5] | [7]

CCCCOC(=O)COc1ccc(Cl)cc1Cl
inactive: [2] | [3] | [5] | [6]

Cc1ccc(S(N)(=O)=O)cc1
inactive: [1] | [2] | [3] | [5] | [6]

Nc1cc([N+](=O)[O-])ccc1O
active: [3] 48.6 µM
inactive: [1] | [2] | [4] | [5] | [6]

CCCCC(CC)COC(=O)CS (stereo not drawn)
inactive: [1] | [2] | [3] | [5] | [6]

CC1CCC(C(C)C)C(O)C1 (stereo not drawn)
not listed: [9]
inactive: all other assays above

CSCCC=O
not listed: [4] | [9]
inactive: all other assays above

CCC(O)OCCCOC (stereo not drawn)
22.2 µM (active) and inactive: [3]
not listed: [4] | [9]
inactive: all other assays above

CCCCCCCCCCCCOCCO
27.3 µM (active) and inactive: [6]
48.6 µM (active) and inactive: [4]
inactive: [1] | [2] | [3] | [5]
